Bioassay records deposited in PubChem BioAssay by National Center for Advancing Translational Sciences (NCATS).
Cycloheximide cs = Cycloheximide Counterscreen for Small Molecule Inhibitors of Shiga Toxin; 12% of 300,000 active; cell reporter, cycloheximide protein synthesis inhibition counterscreen; max response, %; in the data active = max response mostly above about 13%, no sharp cut-off; inactive = mostly below about 14%; also: read at 38.3 µM for the half of the compounds with a filed dose; 0% is about no effect
Pf growth 96h = Primary qHTS for delayed death inhibitors of the malarial parasite plastid, 96 hour incubation; 6.9% of 320,000 active; P. falciparum luciferase reporter growth, 96 h; Potency, µM (top dose mostly 28.7 µM), inactives show at the highest dose activity change, negative = inhibition, hits mostly inhibitors; also: potency is read from the fitted curve at half-maximal effect; % is scaled to controls: 0 for no effect and ±100 for the full control effect
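Compounds incubated with erythrocytes infected by luciferase-expressing P. falciparum (2% hematocrit, 0.05% parasitemia final) for 96 hours, 37 C in 5% CO2. Growth inhibition scored as decreased luciferase luminescence.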
NS1 function inh = qHTS Assay for Inhibitors of Influenza NS1 Protein Function. Potency, µM (doses to about 46.1 µM), for the others: at the top dose activity, positive = more growth. 0.4% of 270,000 active; calls by dose curve; also: potency is read from the fitted curve at half-maximal effect; actives are rising curves; nearly all actives have a fitted effect of over 50% in size
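OD600 was taken as the measure of yeast growth restored by compound in an NS1-expressing S. cerevisiae strain. Cells had been washed out of glucose medium and diluted 1:100 into galactose -URA medium, pH 6.0.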
Shiga inhibitor = A qHTS for Small Molecule Inhibitors of Shiga Toxin; Vero cells, Shiga toxin protein synthesis inhibition reporter; inhibition, % at 38.7 µM; 9.2% of 290,000 active; in the data active = inhibition mostly above about 28%, no sharp cut-off; inactive = mostly below about 43%; also: 0% is about no effect
FBPA Giardia inh = qHTS Assay for Inhibitors of Fructose-1,6-bisphosphate Aldolase from Giardia Lamblia | purified Giardia FBPA | Potency, µM (top dose mostly 59.6 µM), inactives show at the highest dose activity, negative = inhibition, most hits filed as inhibitors | AID 2451, 2010 | A8B2U2 | 0.71% of 290,000 active; also: potency is read from the fitted curve at half-maximal effect; % is scaled to controls: 0 for no effect and ±100 for the full control effect; nearly all actives have a fitted effect of over 55% in size
Target sequence (A8B2U2 whole entry, looked up): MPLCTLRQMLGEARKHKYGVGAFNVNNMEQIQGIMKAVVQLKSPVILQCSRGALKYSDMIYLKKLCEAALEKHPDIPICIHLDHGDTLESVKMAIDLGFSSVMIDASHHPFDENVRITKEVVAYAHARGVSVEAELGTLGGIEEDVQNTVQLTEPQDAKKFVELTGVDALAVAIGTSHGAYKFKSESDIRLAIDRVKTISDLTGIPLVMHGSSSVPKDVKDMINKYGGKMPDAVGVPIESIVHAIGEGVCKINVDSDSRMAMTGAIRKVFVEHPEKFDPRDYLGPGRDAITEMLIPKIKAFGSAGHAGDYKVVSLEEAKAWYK
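Giardia FBPA (40 nM reagent) was preincubated 10 min at RT with compound (up to 57.5 uM final), then substrate plus GAPDH/TPI/NAD/arsenate coupling system with diaphorase/resazurin was added; resorufin fluorescence (525/598 nm) was read after 20 min.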
Pf growth 48h = Primary qHTS for delayed death inhibitors of the malarial parasite plastid, 48 hour incubation | P. falciparum luciferase growth in erythrocytes, 48 h | Potency, µM (top dose mostly 28.7 µM), without a hit: at the highest dose activity change, negative = inhibition, usual class: inhibitors | 5.9% of 310,000 active; also: potency is read from the fitted curve at half-maximal effect; % is scaled to controls: 0 for no effect and ±100 for the full control effect
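In quantitative HTS format, infected erythrocytes bearing luciferase-reporter parasites were treated for a single generation at 37 C. Luminescence after adding detection reagent served as the growth measure.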
An asterisk follows results filed as active; u = inconclusive; x = no result shown; [ ] = dose if it differs, or a comment. This is a sample that favours compounds with a hit; in the whole collection about 21% have one here. Unless noted, calls follow the shape of the dose curve; as a rule, active = well fitted curve in the direction sought with a large enough effect; inconclusive = small, poorly fitted or top-dose-only effect, or another doubt; inactive = no such curve, though single readings can be large; an effect the other way counts as inactive or inconclusive.

SMILES	Cycloheximide cs	Pf growth 96h	NS1 function inh	Shiga inhibitor	FBPA Giardia inh	Pf growth 48h
COc1ccc(CC(=O)N2CCN(C)CC2)cc1	9	100%	6%	-13	1%	43%
Cc1ccc2c(c1)/C(=C/c1ccc(F)cc1)C(=O)N2	2	2%	-41%	-8	-3%	u
C/C(N)=C(/C#N)C(=O)CSc1nc2scc(-c3ccc(F)cc3)c2c(=O)n1C	3	u	2%	-7	1%	0%
COc1cc(NC(=O)CN2C(=O)C(C)N(c3ccc(C)cc3)C2=O)cc(OC)c1 (stereo not given)	x	-9%	x	x	x	0%
COC(=O)c1cnn(-c2ccccc2)c1-n1cccc1C=O	3	-3%	x	15	1%	7%
O=C(NC1CCCC1)c1cccc(S(=O)(=O)N2CCOCC2)c1	x	u	x	x	x	-22%
COc1ccc(C)cc1NC(=O)CSc1nc2ccccc2nc1N1CC(C)OC(C)C1 (stereo not given)	1	u	u	6	0%	u
CCN(Cc1ccccc1)C(=O)c1ccc(C(=O)N(CC)Cc2ccccc2)cc1	-2	u	-9%	-12	8%	7%
Cc1ccc2nc(C)cc(C(=O)N3CCCC(N4CCN(c5ccccc5C)CC4)C3)c2c1 (stereo not given)	8	1%	-42%	-8	-16%	12µM*
N#CC1=C2SCN(c3ccccc3)CN2C(=O)CC1c1c(Cl)cccc1Cl (stereo not given)	-1	1%	11µM*	24	u	x
COc1ccccc1N1CCN(CC(O)COCCOc2ccc(Br)cc2)CC1 (stereo not given)	-3	13µM*	0%	-14	-12%	-9%
C/C(=N\NC(=S)NCc1ccccc1)c1cccc(Br)c1	49*	0%	-4%	68*	11%	-9%
COC(=O)c1ccccc1NC(=O)Nc1ccc(Cl)cn1	12	4%	4%	35	-1%	108%
Cn1c(CSCc2ccc(F)cc2)n[nH]c1=S	1	13µM*	8%	-3	-11%	-7%
Cc1ccc(-n2ncc3c(N4CCN(c5ccccc5)CC4)ncnc32)c(C)c1	24*	u	10%	44	5%[12.9 µM]	12µM*
O=[N+]([O-])c1cccnc1N1CCCCC1	-1	112%	-3%	-6	-1%	20%
OCCCc1nc2ccccc2[nH]1	-5	u	x	-20	-3%	u
CC(C)c1ccc(NC2CCCN(C(=O)c3cccc4nccnc34)C2)cc1 (stereo not given)	9	4.7µM*	-3%	-5	-4%	0%
O=C(Nc1cccc(C(=O)N2CCN(Cc3ccccc3)CC2)c1)c1ccccc1	1	u	7%	33	-1%	22%
CC(C)CC(=O)CC1(O)C(=O)Nc2ccccc21 (stereo not given)	-5	5%	0%	4	7%	0%
Cc1cc(C(F)(F)F)n(-c2nc(C(=O)Nc3cccnc3)cs2)n1	-1	30%[5.75 µM]	0%	-7	1%	-3%
CCCCCCCNC(=O)C1(CC2CC(c3cccc(Br)c3)=NO2)CCNCC1 (stereo not given)	8.2*	12µM*	18%	33*	-6%	u
COc1ccc(CCNC(=O)CS(=O)(=O)c2cn(CC(=O)N(C(C)C)C(C)C)c3ccccc23)cc1OC	2	10µM*	-15%	-5	x	u
C[C@@]1(C(=O)O)NCCc2cc(O)c(O)cc21	x	x	x	x	13µM*	x
CCOC(=O)c1c(CN2CCCCC2)n(C)c2cc(Br)c(OC)cc12	-4	3.3µM*	-1%	-28	0%	u
COc1ccc(-n2ccnc2SCC(=O)Nc2cc(C)on2)cc1	-1	5%	-7%	-8	x	3%
Cc1cc(OCc2cc(C(=O)N3CCC(Oc4cccnc4)CC3)no2)cc(C)c1Cl	11	37%	-45%	19	x	-15%
CCOC(=O)c1c(NC(=O)/C=C\C(=O)O)sc(C)c1-c1ccccc1	-3	-3%	-5%	-15	u	u
